The nature of assay [1]: qHTS assay to identify small molecule antagonists of the glucocorticoid receptor (GR) signaling pathway - cell viability counter screen (AID 720693). Also: nearly all actives have a fitted effect of over 55% in size. Also: potency is read from the fitted curve at half-maximal effect. For orientation: In qHTS, concentration-response curves come from the screen itself.
A short description of assay [2]: qHTS assay for identifying genotoxic compounds that show differential cytotoxicity against isogenic chicken DT40 cell lines with known DNA damage response pathways - wild type cell line (AID 743012). Also: nearly all actives have a fitted effect of over 60% in size. Also: potency is read from the fitted curve at half-maximal effect. In a few lines: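 Parental DNA repair-proficient DT40 cells, 300 per well, were pre-incubated ~0.5 h at 37 C/5% CO2, pin-dosed with compounds in DMSO, then incubated 40 h. Viability was read as CellTiter-Glo luminescence after 30 min at room temperature.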

The nature of assay [3]: qHTS assay for identifying genotoxic compounds that show differential cytotoxicity against isogenic chicken DT40 cell lines with known DNA damage response pathways - Rev3 mutant cell line (AID 743014). Also: nearly all actives have a fitted effect of over 55% in size. Also: potency is read from the fitted curve at half-maximal effect.
Assay [4] in a line: qHTS assay for identifying genotoxic compounds that show differential cytotoxicity against isogenic chicken DT40 cell lines with known DNA damage response pathways - Rad54/Ku70 mutant cell line (AID 743015). Also: nearly all actives have a fitted effect of over 60% in size. Also: potency is read from the fitted curve at half-maximal effect.
Assay [5] relates to thyroid hormone receptor (rat, GH3 cells). Briefly: qHTS assay to identify small molecule agonists of the thyroid receptor (TR) signaling pathway (AID 743066; calls by dose curve).
A short description of assay [6]: qHTS assay to identify small molecule antagonists of the estrogen receptor alpha (ER-alpha) signaling pathway using the BG1 cell line - cell viability counter screen (AID 743081).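 Also: compound given together with 17beta-estradiol as the ER stimulus; series mostly up to about 70 µM; nearly all actives have a fitted effect of over 45% in size.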
For another assay, the target named is Aromatase (Homo sapiens) (UniProt P11511). Description: qHTS assay to identify aromatase inhibitors (AID 743083). Also: nearly all actives have a fitted effect of over 55% in size. Also: potency is read from the fitted curve at half-maximal effect.
Aromatase (Homo sapiens), sequence (P11511 whole entry, looked up): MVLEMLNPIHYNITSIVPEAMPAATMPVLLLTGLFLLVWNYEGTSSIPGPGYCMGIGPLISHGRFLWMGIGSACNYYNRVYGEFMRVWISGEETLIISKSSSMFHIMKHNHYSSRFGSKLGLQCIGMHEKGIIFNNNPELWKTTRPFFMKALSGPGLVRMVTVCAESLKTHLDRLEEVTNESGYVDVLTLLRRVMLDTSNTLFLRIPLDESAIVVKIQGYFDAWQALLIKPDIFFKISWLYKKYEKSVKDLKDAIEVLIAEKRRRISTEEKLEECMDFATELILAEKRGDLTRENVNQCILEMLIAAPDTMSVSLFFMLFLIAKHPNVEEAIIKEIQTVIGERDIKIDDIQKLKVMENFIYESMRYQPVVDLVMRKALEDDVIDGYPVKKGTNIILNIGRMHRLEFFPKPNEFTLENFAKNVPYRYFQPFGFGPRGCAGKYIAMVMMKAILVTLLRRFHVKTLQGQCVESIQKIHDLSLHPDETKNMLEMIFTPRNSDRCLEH
Assay [7] can be described thus: qHTS assay to identify aromatase inhibitors - cell viability counter screen (AID 743084).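 Also: cells stimulated with testosterone during compound exposure; nearly all actives have a fitted effect of over 55% in size.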 Also: potency is read from the fitted curve at half-maximal effect.
The nature of assay [8]: qHTS assay to identify small molecule antagonists of the androgen receptor (AR) signaling pathway using the MDA cell line - cell viability counter screen (AID 743041; also: nearly all actives have a fitted effect of over 45% in size). In short, it runs like this: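 MDA-kb2 AR-luc human breast carcinoma cells (MMTV-luciferase, AR/GR responsive) were treated with compounds plus R1881 agonist for 16 h at 37 °C. Viability was read as CellTiter-Fluor fluorescence in the same wells as the reporter assay.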

Assay [9] in a line: qHTS assay to identify small molecule antagonists of the thyroid receptor (TR) signaling pathway - cell viability counter screen (AID 743064). Also: nearly all actives have a fitted effect of over 50% in size. Also: potency is read from the fitted curve at half-maximal effect. In short, it runs like this:
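In rat pituitary GH3.TRE-Luc reporter cells co-exposed to compound and 1 nM T3 for 23.5 h, cytotoxicity was assessed with CellTiter-Fluor in the same wells, read by fluorescence.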

Assay [10] can be described thus: qHTS assay to identify small molecule antagonists of the estrogen receptor alpha (ER-alpha) signaling pathway - cell viability counter screen (AID 743074; calls by dose curve; also: nearly all actives have a fitted effect of over 45% in size; also: potency is read from the fitted curve at half-maximal effect).
Assay [11] deals with Androgen receptor (Homo sapiens) (UniProt P10275). Briefly: qHTS assay to identify small molecule agonists of the androgen receptor (AR) signaling pathway using the MDA cell line (AID 743040; also: potency is read from the fitted curve at half-maximal effect; nearly all actives have a fitted effect of over 20% in size). In a few lines: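 MDA-kb2 breast carcinoma cells stably carrying an MMTV-driven luciferase reporter (AR- and GR-responsive) were seeded and held 5 h at 37C, 0% CO2, then exposed to compounds in DMSO for 16 h. Luminescence was read 30 min after ONE-Glo addition.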
Androgen receptor (Homo sapiens), sequence (P10275 whole entry, looked up): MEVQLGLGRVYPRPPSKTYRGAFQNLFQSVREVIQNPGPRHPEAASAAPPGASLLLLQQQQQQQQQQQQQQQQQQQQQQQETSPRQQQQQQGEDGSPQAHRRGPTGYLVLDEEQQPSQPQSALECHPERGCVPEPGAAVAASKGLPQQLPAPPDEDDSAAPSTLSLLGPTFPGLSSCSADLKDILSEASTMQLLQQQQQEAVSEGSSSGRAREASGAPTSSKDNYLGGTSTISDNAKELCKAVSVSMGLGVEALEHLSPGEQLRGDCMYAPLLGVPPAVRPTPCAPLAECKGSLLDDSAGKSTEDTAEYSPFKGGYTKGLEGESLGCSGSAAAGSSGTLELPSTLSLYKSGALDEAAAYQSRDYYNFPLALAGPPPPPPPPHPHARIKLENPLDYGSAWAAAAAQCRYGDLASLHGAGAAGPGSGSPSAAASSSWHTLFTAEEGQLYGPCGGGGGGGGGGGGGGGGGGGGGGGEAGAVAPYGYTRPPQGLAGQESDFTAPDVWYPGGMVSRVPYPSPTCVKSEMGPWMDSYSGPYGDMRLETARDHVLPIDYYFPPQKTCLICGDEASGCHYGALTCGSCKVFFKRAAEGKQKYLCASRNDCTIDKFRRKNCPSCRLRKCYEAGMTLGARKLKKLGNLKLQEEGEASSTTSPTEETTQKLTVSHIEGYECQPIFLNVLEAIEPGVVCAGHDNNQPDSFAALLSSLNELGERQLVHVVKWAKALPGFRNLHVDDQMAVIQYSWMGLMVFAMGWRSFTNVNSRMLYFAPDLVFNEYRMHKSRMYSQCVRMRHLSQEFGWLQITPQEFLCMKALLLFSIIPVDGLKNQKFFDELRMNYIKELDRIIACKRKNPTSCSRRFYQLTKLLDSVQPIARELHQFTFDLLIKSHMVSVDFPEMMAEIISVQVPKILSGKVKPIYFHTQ

A short description of assay [12]: qHTS assay to identify small molecule antagonists of the thyroid receptor (TR) signaling pathway (AID 743065). Also: nearly all actives have a fitted effect of over 55% in size. Also: potency is read from the fitted curve at half-maximal effect. In short, it runs like this: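 GH3.TRE-Luc rat pituitary cells carrying two TR response elements driving luciferase were plated for 4 h, given compound plus 1 nM T3 (final), and incubated 23.5 h at 37 C. ONE-Glo luminescence measured reporter inhibition; CellTiter-Fluor fluorescence tracked cytotoxicity.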

In assay [13] the target is Estrogen receptor (Homo sapiens) (UniProt P03372). Description: qHTS assay to identify small molecule antagonists of the estrogen receptor alpha (ER-alpha) signaling pathway (AID 743069; active = well fitted curve in the direction sought with a large enough effect in the signal ratio in the repeat runs, not every such curve was filed as active; the % refers to the signal ratio; also: potency is read from the fitted curve at half-maximal effect). In a few lines:
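HEK293 cells stably carrying an ER-alpha-UAS-bla beta-lactamase reporter were pre-cultured overnight in 2% charcoal-stripped FBS medium. Test compounds in DMSO were added together with 17beta-estradiol for 18 hr at 37C. Read-out was fluorescence after 2 hr with LiveBLAzer B/G FRET substrate at room temperature.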

Assay [14] has the same target. Briefly: qHTS assay to identify small molecule agonists of the estrogen receptor alpha (ER-alpha) signaling pathway (AID 743075; calls by dose curve).
Assay [15] shares this target. Description: qHTS assay to identify small molecule agonists of the estrogen receptor alpha (ER-alpha) signaling pathway using the BG1 cell line (AID 743079). Also: nearly all actives have a fitted effect of over 20% in size.
Assay [16] can be described thus: qHTS assay to identify small molecule antagonists of the estrogen receptor alpha (ER-alpha) signaling pathway using the BG1 cell line (AID 743080; calls by dose curve;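 also: BG1 cells stimulated with 17beta-estradiol alongside compound; nearly all actives have a fitted effect of over 25% in size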; also: potency is read from the fitted curve at half-maximal effect). In short, it runs like this:
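After 5 days in phenol-red-free 10% charcoal-stripped FBS medium, BG1-Luc-4E2 cells were seeded, left 24 h at 37 C, co-treated with compounds and 17beta-estradiol for 21.5 h, then assayed for viability and luciferase.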

Assay [17] in a line: qHTS assay to identify small molecule antagonists of the androgen receptor (AR) signaling pathway - cell viability counter screen (AID 743033; also: nearly all actives have a fitted effect of over 45% in size).

Several values for one entry are separate records, joined by “and”; a condition that tells them apart may be missing. Equal entries are not always repeated. Results filed as inconclusive are left out. Where a structure was tested more than once in an assay, its records may differ in their call. Activity calls are given as the source filed them. Unless noted, calls follow the shape of the dose curve; as a rule, active = well fitted curve in the direction sought with a large enough effect in the repeat runs; inconclusive = weak or mixed curves; inactive = no such curve, though single readings can be large; an effect the other way counts as inactive or inconclusive.

Estrogen receptor (Homo sapiens), sequence (P03372 whole entry, looked up): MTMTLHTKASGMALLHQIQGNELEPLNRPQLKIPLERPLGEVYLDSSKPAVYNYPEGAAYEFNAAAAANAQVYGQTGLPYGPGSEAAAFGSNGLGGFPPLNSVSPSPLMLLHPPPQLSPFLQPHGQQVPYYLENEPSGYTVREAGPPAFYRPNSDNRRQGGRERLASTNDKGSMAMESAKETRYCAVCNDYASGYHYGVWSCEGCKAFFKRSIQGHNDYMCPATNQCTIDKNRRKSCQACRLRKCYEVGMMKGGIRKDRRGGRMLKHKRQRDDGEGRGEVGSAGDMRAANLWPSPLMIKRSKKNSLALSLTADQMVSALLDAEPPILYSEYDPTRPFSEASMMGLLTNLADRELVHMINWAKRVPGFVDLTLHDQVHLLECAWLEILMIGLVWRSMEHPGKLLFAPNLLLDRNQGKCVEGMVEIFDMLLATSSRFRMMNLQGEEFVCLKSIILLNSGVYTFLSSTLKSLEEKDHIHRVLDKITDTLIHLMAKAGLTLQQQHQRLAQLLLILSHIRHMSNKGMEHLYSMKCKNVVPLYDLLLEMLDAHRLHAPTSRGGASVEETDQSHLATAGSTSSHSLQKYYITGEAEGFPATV

Consider `CC(=O)[O-].[Tl+]`, for which the Potency result in [1], in assay [6] and in assay [7] was “inactive” throughout. Also, the Potency is 2.75 µM (active) in [2], 1.73 µM (active) in assay [3], 1.73 µM (active) in assay [4] and 61.5 µM (active) with Aromatase (Homo sapiens). Also, in [5], the compound was classed as inactive.

For the compound `CC1(C)[C@H](C(=O)O[C@H](C#N)c2cccc(Oc3ccccc3)c2)[C@@H]1/C=C(\Cl)C(F)(F)F`, the Potency result (in [1]; in assay [8]; in assay [9]; in assay [10]; in assay [6]; with Aromatase (Homo sapiens)) was “inactive” each time. Moreover, in [7], the Potency result is “inactive”. Further, the Potency is 50.5 µM (active) in assay [2], 50.5 µM (active) in assay [3] and 40.1 µM (active) in [4]. The outcome in assay [5] was inactive.

With `CC1(C)CC/C(=C/c2ccc(Cl)cc2)C1(O)Cn1cncn1` (stereo not drawn), the Potency result in assay [1], in [13], in assay [10], in assay [14], in [15] and in assay [16] was “inactive” each time. Also, the Potency result (with Aromatase (Homo sapiens); in assay [7]) was “inactive” throughout. For the same compound, the Potency was 21.6 µM (active) in assay [2]; 60.8 µM (active) in [3]; 55.2 µM (active) in assay [4]; 9.63 µM (active) in assay [11]; 54.2 µM (active) in [12]. Also, the result in [5] was inactive.

Regarding `C=CCC1=C(C)C(OC(=O)C2C(C=C(C)C)C2(C)C)CC1=O` (stereo not drawn), the Potency is 46.3 µM (active) in [1]; 10.3 µM (active) in assay [2]; 16.8 µM (active) in [3]; 18.7 µM (active) in assay [4]; 49.3 µM (active) in assay [9]; 58.3 µM [fluorescent] (active) in assay [13]. Also, the Potency is 46.3 µM (active) in assay [10], 36.4 µM (active) in assay [16], 47.2 µM (active) in the assay with Aromatase (Homo sapiens) and 25.8 µM (active) in assay [7]. For the same compound, the compound was classed as inactive in [5]. In addition, in assay [14], the Potency result was “inactive”.

On to `Clc1ccc(-c2ccc(Cl)c(Cl)c2Cl)c(Cl)c1Cl`, for which the Potency result in assay [1], in assay [2], in assay [3], in [17], in assay [8] and in [9] was “inactive” each time. In addition, the Potency result in assay [12], in assay [10], in [14], in [15], in assay [16] and in [6] was “inactive” throughout. Further, the Potency result (with Aromatase (Homo sapiens); in [7]) was “inactive” in each case. The result in assay [5] was inactive.

In the case of `C[C@H]1CC[C@@H]2[C@@H](C)[C@H]3[C@H](C[C@H]4[C@@H]5CC=C6CC(O[C@@H]7O[C@H](CO)[C@H](O)[C@H](O[C@@H]8O[C@H](CO)[C@@H](O)[C@H](O)[C@H]8O)[C@H]7O[C@H]7O[C@@H](C)[C@H](O)[C@@H](O)[C@H]7O)CC[C@]6(C)[C@H]5CC[C@]34C)N2C1` (stereo partly drawn), the Potency result in assay [1], in assay [3], in assay [17], in assay [13], in assay [15] and in [6] was “inactive” throughout. Moreover, the Potency in assay [2] is 26.6 µM (active) and inactive; in [4], 26.6 µM (active) and inactive; in [9] it was 18.8 µM (active) and inactive; in assay [10] it was 16.9 µM (active) and inactive; in assay [16], 17.8 µM (active); with Aromatase (Homo sapiens) it was 25.1 µM (active). In addition, in assay [7], the Potency is 19.9 µM (active). In addition, the compound was called inactive in assay [5].

Turning to `O=[N+]([O-])O.O=[N+]([O-])O.[Cd]`, the Potency entry (in assay [1]; in assay [8]; in assay [10]; with Aromatase (Homo sapiens)) was “inactive” throughout. The Potency in assay [2] was 43.3 µM (active); in [3], 27.3 µM (active); in assay [4], 61.1 µM (active).

`CN(C)[C@@H]1C(=O)C(C(N)=O)=C(O)[C@@]2(O)C(=O)C3=C(O)c4c(O)ccc(Cl)c4[C@@](C)(O)[C@H]3C[C@@H]12`: the Potency result in assay [1], in [2], in assay [17], in assay [8], in assay [9] and in [12] was “inactive” in each case. Also, the Potency result (in assay [10]; in [6]; with Aromatase (Homo sapiens); in assay [7]) was “inactive” each time. Besides, the Potency entry in assay [3] is “inactive and 55.6 µM (active)”. For the same compound, the outcome in assay [5] was inactive.

The values are drawn from PubChem BioAssay (Tox21).
